Experiments:
[1] = target: T1, Aspartate--tRNA(Asp/Asn) ligase (Mycobacterium tuberculosis (strain ATCC 25618 / H37Rv)) (UniProt P9WFW3); experiment: Assay for Asp RNA synthetase-1 from Mycobacterium tuberculosis; assay type: functional; set-up: scale not given: direction of the effect not stated beside the values; conditions: 30 µM; further: in the data most compounds retested in dose-response had high values
T1 sequence (whole entry): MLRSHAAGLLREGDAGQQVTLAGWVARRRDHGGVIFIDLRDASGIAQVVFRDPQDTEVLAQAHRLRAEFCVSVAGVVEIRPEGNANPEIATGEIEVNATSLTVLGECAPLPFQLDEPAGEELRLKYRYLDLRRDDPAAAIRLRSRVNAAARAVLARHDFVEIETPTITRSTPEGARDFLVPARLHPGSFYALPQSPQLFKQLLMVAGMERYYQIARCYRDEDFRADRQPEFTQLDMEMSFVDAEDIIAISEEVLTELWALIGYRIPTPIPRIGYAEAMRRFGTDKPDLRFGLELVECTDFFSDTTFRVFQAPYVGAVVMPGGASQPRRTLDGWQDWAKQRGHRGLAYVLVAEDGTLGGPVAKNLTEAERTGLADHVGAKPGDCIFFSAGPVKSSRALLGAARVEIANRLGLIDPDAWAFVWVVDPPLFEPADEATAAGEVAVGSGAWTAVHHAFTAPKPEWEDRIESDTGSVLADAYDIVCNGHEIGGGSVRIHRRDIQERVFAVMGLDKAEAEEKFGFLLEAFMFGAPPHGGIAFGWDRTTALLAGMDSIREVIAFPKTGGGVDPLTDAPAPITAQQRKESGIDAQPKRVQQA

[2] = target: Shiga toxin 2 (Escherichia coli O157:H7) (UniProt P09385+P09386); experiment: E. coli 0.157:H7 Shiga Toxin SOP - stx2 screening assay; assay type: functional; set-up: scale not given: direction of the effect not stated beside the values; conditions: 30 µM

c1ccc(-c2nc(CN3CCCC(Cn4cncn4)C3)no2)cc1 (centres undefined)
Percent Effect [1]: -9.3%
Percent Effect [2]: 7.88%

O=C(c1ccc(Cl)o1)N1CCCN(Cc2cscn2)CC1
Percent Effect [1]: -7.87%
Percent Effect [2]: 6.75%

Cc1noc(C)c1CN1C(=O)[C@H]2CC[C@@H]1CN(Cc1cccnc1N)C2
Percent Effect [1]: 3.56%
Percent Effect [2]: -24.1%

Cc1cc(CN2CCN(c3nn4cc(C)nc4s3)CC2)on1
Percent Effect [1]: -0.8%
Percent Effect [2]: -27.6%

CN(Cc1nccn1CC(F)(F)F)C(=O)c1ccc(F)cc1F
Percent Effect [1]: 1.98%
Percent Effect [2]: 9.03%

O=c1nc(CNc2ccccc2)[nH]n1Cc1ccccc1
Percent Effect [1]: 3.89%
Percent Effect [2]: 2.45%

CCC(NC(=O)C1CCN(S(C)(=O)=O)CC1)c1ccc(OC)c(OC)c1 (centres undefined)
Percent Effect [1]: 0%
Percent Effect [2]: -10.4%

Cn1cnnc1C1CCCN(C(=O)c2n[nH]c3ccccc23)C1 (centres undefined)
Percent Effect [1]: -3.14%
Percent Effect [2]: -4.11%

CC(C)c1nn(C)c(N2CCOCC2)c1CNCCS(C)(=O)=O
Percent Effect [1]: -2.08%
Percent Effect [2]: -5.89%

CNC(=O)CSc1cnn(CC(=O)Nc2cccc(Cl)c2C)c(=O)c1Cl
Percent Effect [1]: -5.35%
Percent Effect [2]: -8.91%

CCn1cc2c(n1)CN(Cc1ccncc1)CC2COCC1CC1 (centres undefined)
Percent Effect [1]: 1.43%
Percent Effect [2]: -18.6%

COc1ccccc1C(=O)N1CCCC1Cn1cc(C)cn1 (centres undefined)
Percent Effect [1]: 3.31%
Percent Effect [2]: 26.5%

CC(C)NC(=O)N1CCN(C(=O)N(C)C)CC2(CC(=O)N(C)C2)C1 (centres undefined)
Percent Effect [1]: -7.76%
Percent Effect [2]: -39.2%

Cc1ccc(C(O)CNCCn2cccn2)cc1C (centres undefined)
Percent Effect [1]: -5.54%
Percent Effect [2]: 2.86%

O=C(COCC1CC1)N1CCCC(n2cncn2)C1 (centres undefined)
Percent Effect [1]: -4.03%
Percent Effect [2]: 18.2%

O=c1ccc2c(n1CCN1CCCC1)CCN(Cc1ccoc1)CC2
Percent Effect [1]: -2.69%
Percent Effect [2]: -1.66%

Cc1cc(N2CCC3(CCC(=O)N(CC4CC4)C3)CC2)nc(N)n1
Percent Effect [1]: -0.719%
Percent Effect [2]: 0.426%

Cc1nn(C)c(Cl)c1C1CCCN1C(=O)c1nccnc1N (centres undefined)
Percent Effect [1]: -0.929%
Percent Effect [2]: 22.4%

COc1cccc(CN2CCN(c3ccc4nncn4n3)C(C)C2)c1 (centres undefined)
Percent Effect [1]: -3.34%
Percent Effect [2]: 14.8%

COCC1c2c(cnn2CC2CCOCC2)CCN1Cc1ccoc1 (centres undefined)
Percent Effect [1]: 0.211%
Percent Effect [2]: -9.29%

NS(=O)(=O)c1ccc(NC(=O)CSc2ccc3c(c2)CCC3)cc1
Percent Effect [1]: 3.87%
Percent Effect [2]: -78.8%

CCN(CC(=O)NC(C)C)S(=O)(=O)N1CCCCCC1
Percent Effect [1]: -4.33%
Percent Effect [2]: -4.09%

CCn1cc(NC(=O)NCC(O)COc2cccc(F)c2)cn1 (centres undefined)
Percent Effect [1]: 1.57%
Percent Effect [2]: 20.1%

Cc1ccc(CN2CCc3ncnc(C4CC4)c3CC2)s1
Percent Effect [1]: 9.9%
Percent Effect [2]: -8.76%

O=C(CCc1cscn1)NS(=O)(=O)c1ccc2c(c1)CCC2
Percent Effect [1]: -2.03%
Percent Effect [2]: -1.33%

CCC(O)CNC(=O)c1coc(COc2ccc3sc(C)nc3c2)n1 (centres undefined)
Percent Effect [1]: 5.32%
Percent Effect [2]: -27.2%

NC(=O)c1ccc(N2CCCCC2)c(NC(=O)c2cncc(Br)c2)c1
Percent Effect [1]: 13.7%
Percent Effect [2]: -52.6%

COCC(=O)N1CCC2(CC1)CC(CC(=O)NC1CC1)c1ccccc12 (centres undefined)
Percent Effect [1]: -1.39%
Percent Effect [2]: 9.56%

Cc1cc(CN(C)C(=O)NC2CCCN(c3ncccn3)C2)no1 (centres undefined)
Percent Effect [1]: -1.17%
Percent Effect [2]: 33.3%

CCOc1ccc(S(=O)(=O)NC(=O)CCC2CCCO2)cc1 (centres undefined)
Percent Effect [1]: 2.17%
Percent Effect [2]: 23.1%

CC(C)CS(=O)(=O)N1C[C@H]2C[C@H](C(=O)NCc3ccccc3)[C@@H](C1)O2
Percent Effect [1]: 2.67%
Percent Effect [2]: -41.8%

COC(=O)CCNC(=O)c1ccoc1CN1c2ccccc2CC1C (centres undefined)
Percent Effect [1]: 0.0912%
Percent Effect [2]: -1.74%

Cc1nc(C)n(CC2CCCN2Cc2cn(-c3ccccc3)nn2)n1 (centres undefined)
Percent Effect [1]: -2.81%
Percent Effect [2]: -8.85%

CCOc1ncccc1C(=O)N(C)Cc1ncc(C)c(OC)c1C
Percent Effect [1]: -0.375%
Percent Effect [2]: 19.7%

Cc1nn(C)c(N2CCOCC2)c1CNC1CCOc2ccccc21 (centres undefined)
Percent Effect [1]: -2.83%
Percent Effect [2]: 9.33%

O=C(C[C@@H]1COC[C@H]2CN(Cc3ccc(F)cc3)C[C@@H]12)N1CCCCO1
Percent Effect [1]: 3.14%
Percent Effect [2]: -37.2%

O=C(CN(Cc1ccccc1)CC1CCOCC1)Nc1nccs1
Percent Effect [1]: 2.07%
Percent Effect [2]: -19%

O=C(CCOCc1ccccc1)N1CCCC1c1noc(C2CC2)n1 (centres undefined)
Percent Effect [1]: 14.9%
Percent Effect [2]: 22.2%

O=C(NC1CCN(c2snc3ccccc23)CC1)C1CCC1
Percent Effect [1]: 4.7%
Percent Effect [2]: -22.1%

COc1cc(CN2CC[C@@]3(CCCO3)[C@@H](O)C2)ccc1F
Percent Effect [1]: 4.99%
Percent Effect [2]: 3%

Cc1nc(Cn2nc(C3CCNCC3)n(Cc3ccccc3)c2=O)no1
Percent Effect [1]: -2.53%
Percent Effect [2]: -3.49%

CCCNC(=O)c1ccc(NC(=O)c2cccc(OCC)c2)cc1
Percent Effect [1]: 2.98%
Percent Effect [2]: -85.2%

CN(C)c1ncccc1CNS(=O)(=O)c1ccccc1F
Percent Effect [1]: 4.63%
Percent Effect [2]: -24.7%

O=C(NCCN1CCOCC1)c1ccc(-n2ccc3ccccc32)s1
Percent Effect [1]: 3.45%
Percent Effect [2]: -47.9%

CCNc1cc2c(nn1)CCN(C(=O)c1ccc3cc[nH]c3c1)C2
Percent Effect [1]: 2.23%
Percent Effect [2]: -3.04%

Cc1cnn(CC2CCCN2C(=O)Cc2n[nH]c3ccccc23)c1 (centres undefined)
Percent Effect [1]: -2.71%
Percent Effect [2]: 12.2%

c1ccc(-c2nnc(CNCCn3cccn3)o2)cc1
Percent Effect [1]: -5.08%
Percent Effect [2]: 0.764%

Cc1cnc(C(=O)N2CCCCC2c2[nH]ncc2S(C)(=O)=O)cn1 (centres undefined)
Percent Effect [1]: 2.63%
Percent Effect [2]: -5.44%

CC(C)c1cc(C(=O)N2CCN(Cc3ccsc3)CC2)n[nH]1
Percent Effect [1]: -1.06%
Percent Effect [2]: 9.72%

COCC(NC(=O)c1ccc[nH]1)c1cccc(C(F)(F)F)c1 (centres undefined)
Percent Effect [1]: -2.7%
Percent Effect [2]: -17.9%

COc1cccc(N2CCN(CC(O)c3ccc(C)cc3)CC2)c1 (centres undefined)
Percent Effect [1]: 8.45%
Percent Effect [2]: 10.4%

Cc1nc(COCc2cnc3n2CCN(CC2CCC2)C3C)cs1 (centres undefined)
Percent Effect [1]: -6%
Percent Effect [2]: -3.62%

Reference: ChEMBL document CHEMBL3988442, “University of Dundee, Small-Polar-MMV Screening Library” (2021)
